Test results taken from PubChem BioAssay (NCATS).
Activity calls are given as the source filed them. Calls come from the whole dose curve; as a rule, active = well fitted curve in the direction sought with a large enough effect (not every such curve was filed as active); inconclusive = small, poorly fitted or top-dose-only effect, or effect the other way, or another doubt; inactive = no such curve, though single readings can be large or run the other way.

Molecular target: Pyruvate kinase PKM (Homo sapiens) (UniProt P14618)
Sequence (P14618 whole entry, looked up): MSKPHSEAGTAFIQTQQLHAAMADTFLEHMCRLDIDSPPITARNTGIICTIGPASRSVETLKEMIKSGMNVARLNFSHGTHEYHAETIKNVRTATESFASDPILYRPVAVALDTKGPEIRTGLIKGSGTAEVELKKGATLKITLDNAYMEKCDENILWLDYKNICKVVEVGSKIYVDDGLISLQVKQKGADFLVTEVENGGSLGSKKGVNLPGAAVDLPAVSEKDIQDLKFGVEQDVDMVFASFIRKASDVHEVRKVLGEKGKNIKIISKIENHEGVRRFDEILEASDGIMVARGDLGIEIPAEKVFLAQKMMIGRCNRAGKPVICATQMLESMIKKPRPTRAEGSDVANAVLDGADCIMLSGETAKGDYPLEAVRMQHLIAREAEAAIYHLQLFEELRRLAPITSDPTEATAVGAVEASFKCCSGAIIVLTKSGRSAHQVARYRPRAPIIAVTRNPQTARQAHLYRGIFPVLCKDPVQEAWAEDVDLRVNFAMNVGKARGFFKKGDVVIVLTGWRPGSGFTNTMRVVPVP
Experiment: qHTS Assay for Activators of Human Muscle Pyruvate Kinase (AID 954)
Details: purified human muscle pyruvate kinase, luciferase-coupled luminescence, 1 h; series mostly up to 57.5 µM
Description: NIH Molecular Libraries Screening Centers Network [MLSCN]
NIH Chemical Genomics Center [NCGC]
Wael M. Rabeh, Lyudmila Nedyalkova and Hee-Wan Park [Structural Genomics Consortium, 100 College St. Toronto, Ontario, Canada]
Human pyruvate kinase muscle 2 enzyme was supplied as a highly purified (>95% pure) preparation by the Structural Genomics Consortium in Toronto (Ontario, Canada) and was assayed for its ability to generate ATP from ADP using phosphoenolpyruvate (PEP) as a substrate. ATP generation was detected in a coupled reaction by luciferase-mediated luminescence, an ATP-dependent process. Pyruvate kinase substrates, PEP and ADP, were present in the assay at Km and approximately […]-fold below Km respectively. The enzyme was assayed at an intermediate level of activity to screen for inhibitors and activators.
NCGC Assay Protocol Summary:
Three uL of substrate mix (final concentration, 50 mM imidazole pH 7.2, 50 mM KCl, 7 mM MgCl2, 0.5 mM PEP, 0.1 mM ADP, 0.01% Tween 20, 0.05% BSA) was dispensed into 1536 well plates. 23 nL of compound were delivered by a pin tool and 1 uL of enzyme mix (final concentration, 0.1 nM pyruvate kinase, 50 mM imidazole pH 7.2, 0.05% BSA) was added. Plates were incubated at room temperature for 1 hour. Two uL of detection and kinase stop mix (PKLight, Cambrex) was added, the plates centrifuged, and luminescence read by a ViewLux (Perkin Elmer) at 5 second exposure/plate. Data were normalized to the uninhibited and AC100 inhibition (no enzyme or 110 uM N-methyl-2,3-diphenyl-1,2,4-thiadiazol-5-imine; CID: 682802; LOPAC-S-4063). To monitor activation, 0.3 nM pyruvate kinase was included in one control column.

Compound	outcome
O=C1CC[C@H](N2C(=O)c3ccccc3C2=O)C(=O)N1	inactive
CC[C@H](C)N(C)C(=O)c1cc2ccccc2c(-c2ccccc2Cl)n1	inactive
CN(C)CCCCSC(=N)N	inactive
CCn1ccnc1C[C@@H]1COc2ccccc2O1	inactive
CC(C)NC[C@@H](O)COc1ccc(CCOCC2CC2)cc1	inactive
CC1=C(\C=C/C(C)=C/C=C\C(C)=C\C(=O)O)C(C)(C)CCC1	inactive
Nc1c(S(=O)(=O)O)cc(Nc2ccc(Nc3nc(Cl)nc(Nc4ccc(S(=O)(=O)O)cc4)n3)c(S(=O)(=O)O)c2)c2c1C(=O)c1ccccc1C2=O	inactive
COc1[nH]c2ccc(F)cc2c1C(=O)OCC1CCN(CCNS(C)(=O)=O)CC1	inactive
C[C@@H]1CNCCN1S(=O)(=O)c1cccc2cnccc12	inactive
C1CCC(N=C(NC23CC4CC(CC(C4)C2)C3)N2CCOCC2)CC1	inactive
C[C@@H]([C@H](O)c1ccc(O)cc1)N1CCC(Cc2ccccc2)CC1	inactive
COc1cc2c(cc1C(F)(F)F)N(C(=O)Nc1cc(F)cc(-c3cccnc3)c1)CC2	inactive
NCCNS(=O)(=O)c1cccc2cnccc12	inactive
CNC(=O)Oc1ccc2c(c1)[C@@]1(C)CCN(C)[C@@H]1N2C	inactive
O=C(OCCN1CCCCC1)c1c[nH]c2ccccc12	inactive
COc1ccc(CCN(C)CCC[C@@](C#N)(c2ccc(OC)c(OC)c2)C(C)C)cc1OC	inactive
CCCCOc1cc(C[C@@H]2CNC(=O)N2)ccc1OC	inactive
CC(N)=NCCCC[C@H](N)C(=O)O	inactive
NC(N)=NN=Cc1c(Cl)cccc1Cl	inactive
NCCCCCCNS(=O)(=O)c1cccc2c(Cl)cccc12	inactive

Compound	outcome
N[C@@H]1CCN(O)C1=O	inactive
Cn1cnc2c(NC3CCCC3)ncnc21	inactive
CO[C@]1(C2=NCCN2)COc2ccccc2O1	inactive
CC#C[C@]1(O)CC[C@H]2[C@@H]3CCC4=CC(=O)CCC4=C3[C@H](c3ccc(N(C)C)cc3)C[C@@]21C	inactive
CC(C)(C)NC[C@H](O)c1ccc(O)c(CO)c1	inactive
Cc1cccc([C@@H]2CN(C)CCc3c2cc(O)c(O)c3Cl)c1	inactive
COCCOC(=O)C1=C(C)NC(C)=C(C(=O)OC(C)C)[C@@H]1c1cccc([N+](=O)[O-])c1	inactive
C=C[C@H](N)CCC(=O)O	inactive
C=CCN1CCc2cc(O)c(O)cc2[C@H](c2ccccc2)C1	inactive
CC[C@H](C)C(=O)O[C@H]1CCC=C2C=C[C@H](C)[C@H](CC[C@@H]3C[C@H](O)CC(=O)O3)[C@H]21	inactive
CN(C)C/C=C(\c1ccc(Br)cc1)c1cccnc1	inactive
N[C@H](CCC(=O)N[C@H](CSN=O)C(=O)NCC(=O)O)C(=O)O	inactive
CC(C)(C)c1ccc(S(=O)(=O)/C=C\C#N)cc1	inactive
Cc1cccc(/C=C\c2ccccc2)n1	inactive
CCCn1c(=O)c2[nH]c(-c3ccc(OCC(=O)Nc4ccc(C#N)cc4)cc3)nc2n(CCC)c1=O	inactive
Cc1cccc(C)c1NC(=O)C[N+](C)(C)C	inactive
Fc1ccc(C(c2ccc(F)cc2)N2CCN(C/C=C\c3ccccc3)CC2)cc1	inactive
O=C1N=C(O)CN1/N=C\c1ccc(-c2ccc([N+](=O)[O-])cc2)o1	inactive
Fc1cccc(/C=N\N=C/c2cccc(F)c2)c1	inactive
CC#CCOC(=O)c1c(C)nc2sc3c(c2c1N)CC[C@@H](O)C3	inactive
